Experimental data: the supplement of paper PMC9334596
Values joined by “and” are separate entries in the source; they are usually repeats but may differ in a detail not shown here. Equal values may be shown once. Whole data set: some 5,300 compounds, median “PER2::LUC luminescence relative to vehicle control” near 0.96, cut for the highest 2% near 1.3. This excerpt belongs to a sample that is enriched for the highest values.

System: mPer2Luc MEF
Test: PER2::LUC luminescence relative to vehicle control (fold of vehicle); higher = higher PER2::LUC reporter signal
Conditions: 10 µM
Procedure, shortened: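 In 384-well plates, ~3000 mPer2Luc reporter mouse embryonic fibroblasts per well were cultured in DMEM with 10% FBS at 37 °C and 5% CO2 for 48 h before compounds from commercial libraries were added at 10 μM. ONE-Glo luciferase readings were taken 24 h and 30 h after treatment. Each value is PER2::LUC luminescence given as fold of vehicle control.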

Row | Compound | PER2::LUC luminescence (time after treatment 24 h) | PER2::LUC luminescence (time after treatment 30 h)
1 | NC(=O)c1cccc2ncc(-c3ccc(Cl)cc3)nc12 | 1.12 | 1.16
2 | CC(=O)Nc1ncc([N+](=O)[O-])s1 | 1.33 and 1.09 | 0.865 and 1.09
3 | NCC(O)COc1cccc2ccccc12 (stereo not drawn) | 0.637 | 0.588
4 | CCCCCCCC/C=C/CCCCCCCCOP(=O)([O-])OCC[N+](C)(C)C | 1.02 | 0.935
5 | CNC(=O)c1cc(Oc2ccc(NC(=O)c3cccc(C(F)(F)F)c3)cc2)ccn1 | 1.15 | 1.14
6 | O=c1cc(-c2ccccc2)oc2c(O)c(O)ccc12 | 0.582 | 0.632
7 | COc1ccc(-c2nc3cc(F)ccc3s2)cc1OC | 1.5 | 1.52
8 | CC1=CC(=O)CC(C)(C)C1(O)/C=C/C(C)=C\C(=O)O (racemic) | 1.01 | 1.02
9 | C[N+](C)(C)C[C@H](O)CC(=O)O | 0.959 | 0.919
10 | C[C@@H](Nc1cc(NS(=O)(=O)N2CCC2)nc(SCc2cccc(F)c2F)n1)[C@@H](O)CO | 1.03 | 1
11 | Nn1cc(Br)c(=O)[nH]c1=O | 0.972 | 0.954
12 | COc1ccc(CCN2CN=C(SCc3ccc(Cl)cc3)NC2)cc1OC | 0.912 | 0.83
13 | CC1(C)CCC(C)(C)c2cc(NC(=O)c3ccc(C(=O)O)cc3)ccc21 | 1.77 | 1.63
14 | COc1cc(O)c2c(=O)cc(-c3ccc(O)cc3)oc2c1 | 1.21 | 1.32
15 | O=C(/C=C/c1ccccc1)c1ccc(O)cc1O | 1.21 | 1.43
16 | O=c1cccc2ccc(O)c(O)c2c1O | 0.987 | 0.83
17 | Nc1ncnc2c1ncn2[C@@H]1O[C@H](CO)C[C@@H]1O | 0.952 | 0.956
18 | CC(=O)NN(Cc1ccc(N)cc1)c1ncnc2c1ncn2[C@@H]1O[C@H](CO)[C@@H](O)[C@H]1O | 1.03 | 0.913
19 | CC1=C(/C=C/C(C)=C/C=C/C(C)=C\CO)C(C)(C)CCC1 | 1.08 | 1.03
20 | O=Cc1ccc2cccc(O)c2n1 | 1.1 | 0.962
21 | O=C1/C(=C/c2cccs2)CC/C1=C\c1cccs1 | 1.07 | 1.01
22 | O=c1cc(-c2cc(O)c(O)c(O)c2)oc2cc(O)cc(O)c12 | 0.957 | 0.941
23 | CCO/N=C1\c2ccccc2-c2nc(C#N)c(C#N)nc21 | 0.664 | 0.619
24 | O=C(O)c1ccc2nc(-c3cc(Cl)cc(Cl)c3)oc2c1 | 1.42 | 1.43
